Laboratory results taken from PubChem BioAssay (NCI).
About 79,000 compounds went through this panel and 15% of them were active in at least one assay; those are over-represented in the sample as a whole. Unmarked numbers belong to inactive results. Active and inactive are the calls of the source. No stated cut-off is given here; in the data, active means growth inhibition above about 70%; inactive means the rest.

Assay: NCI Yeast Anticancer Drug Screen. Data for the cln2 rad14 strain (AID 165);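 further: 0% = growth equal to vehicle treated cultures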
Details: S. cerevisiae cln2 rad14 strain, hits give high values
Description: Growth inhibition of yeast strains with defined genetic alterations is measured as a screen for potential anti-cancer activity. Selected strains with alterations in DNA damage repair or cell cycle control were exposed to compounds and growth inhibition was measured relative to vehicle treated controls. The strain used in this assay is cln2 rad14

[1] = at 5.0 µM (retest, dose inferred, filed as 0.5)
[2] = at 50.0 µM (retest, dose inferred, filed as 5.0)

**Q.** What does the source list for OC(CNc1ccnc2cc(Cl)ccc12)CNc1ccnc2cc(Cl)ccc12?
**A.** growth inhibition [1]: -4%; growth inhibition [2]: 46%; growth inhibition (at 50.0 µM): -21.2%

**Q.** With CN(C)N=Nc1ccc(Cl)c2ncccc12 as the molecule, how does the growth inhibition [1] read?
**A.** Its growth inhibition is -2%.

**Q.** And the growth inhibition [2]?
**A.** Its growth inhibition is -5%.

**Q.** What about the growth inhibition (at 50.0 µM) of the same molecule?
**A.** The growth inhibition was 64.2%.

**Q.** With O=C1NC(c2cccc3ccccc23)Nc2ccc(Cl)cc21 (configuration not stated) as the molecule, how does the growth inhibition [1] read?
**A.** Its growth inhibition is 12%.

**Q.** What about the growth inhibition [2] of the same molecule?
**A.** Its growth inhibition is 85% (active).

**Q.** What about the growth inhibition (at 50.0 µM) of the same molecule?
**A.** The growth inhibition was 56.3%.

**Q.** Which growth inhibition [1] does the source give for Nc1c(/C=C/c2cc3cc(C4=NCCN4)ccc3o2)[nH]c2cc(C3=NCCN3)ccc12 here?
**A.** The growth inhibition was -22%.

**Q.** What about the growth inhibition [2] of the same molecule?
**A.** Its growth inhibition is 97% (active).

**Q.** What about the growth inhibition (at 50.0 µM) of the same molecule?
**A.** The growth inhibition was 97.4% (active).

**Q.** What does the source list for CCC1(c2ccc(N3C(=O)c4ccccc4C3=O)cc2)CCC(=O)NC1=O (configuration not stated)?
**A.** growth inhibition [1]: -17%; growth inhibition [2]: 3%; growth inhibition (at 50.0 µM): 9.4%

**Q.** Which growth inhibition [1] does the source give for O=C(CNC(=O)c1ccccc1)NNc1ccccc1 here?
**A.** The growth inhibition was 3%.

**Q.** And the growth inhibition [2]?
**A.** The growth inhibition was 68%.

**Q.** What about the growth inhibition (at 50.0 µM) of the same molecule?
**A.** Its growth inhibition is 48.8%.

**Q.** For O=Cc1cc(S(=O)(=O)c2ccc(O)c(C=O)c2)ccc1O, which growth inhibition [1] is on record?
**A.** The growth inhibition was 23%.

**Q.** And the growth inhibition [2]?
**A.** The growth inhibition was 25%.

**Q.** What about the growth inhibition (at 50.0 µM) of the same molecule?
**A.** The growth inhibition was 97.5% (active).

**Q.** Which results are given for CC(C)N=C1NS(=O)(=O)c2ccccc21?
**A.** growth inhibition [1]: 0%; growth inhibition [2]: -2%; growth inhibition (at 50.0 µM): 17.8%

**Q.** With CC1=NN(C(=O)c2ccc(Cl)cc2)C(=O)C1N=Nc1ccc(S(=O)(=O)Nc2ncccn2)cc1 (configuration not stated) as the molecule, how does the growth inhibition [1] read?
**A.** The growth inhibition was -6%.

**Q.** What about the growth inhibition [2] of the same molecule?
**A.** Its growth inhibition is 2%.

**Q.** What about the growth inhibition (at 50.0 µM) of the same molecule?
**A.** Its growth inhibition is 19.4%.

**Q.** With CC(C)(N=Nc1ccc([N+](=O)[O-])cc1)[N+](=O)[O-] as the molecule, how does the growth inhibition [1] read?
**A.** Its growth inhibition is 15%.

**Q.** And the growth inhibition [2]?
**A.** Its growth inhibition is 99% (active).

**Q.** What about the growth inhibition (at 50.0 µM) of the same molecule?
**A.** Its growth inhibition is 97.2% (active).

**Q.** Which results are given for CCCCCCCCCCCCCCCCN(CC)CC?
**A.** growth inhibition [1]: 97% (active); growth inhibition [2]: 99% (active); growth inhibition (at 50.0 µM): 99.3% (active)

**Q.** Which results are given for O=[N+]([O-])/C(C(Cl)=C(Cl)Cl)=C(/Sc1ccccc1)N1CCOCC1?
**A.** growth inhibition [1]: -7%; growth inhibition [2]: 99% (active); growth inhibition (at 50.0 µM): 89.2% (active)

**Q.** What does the source list for O=C1c2ccccc2C(c2ccccc2)(c2ccccc2)N1c1ccccc1?
**A.** growth inhibition [1]: 18%; growth inhibition [2]: 69%; growth inhibition (at 50.0 µM): 91.3% (active)

**Q.** With Cc1ccc(I)c(C(C)(C)O)c1 as the molecule, how does the growth inhibition [1] read?
**A.** Its growth inhibition is 1%.

**Q.** What about the growth inhibition [2] of the same molecule?
**A.** The growth inhibition was 30%.

**Q.** What about the growth inhibition (at 50.0 µM) of the same molecule?
**A.** Its growth inhibition is 30.8%.
